Sampled rows, rich in hits. Any-hit rate of the full collection: about 3.6%.
Abeta yeast res – compounds reversing amyloid beta toxicity in yeast; Potency, µM (doses to about 46.1 µM), usual class: activators; 410,000 compounds, 0.063% hits; yeast expressing A-beta42, growth rescue, OD600, 48 h; response scale: 0% DMSO, 100% iron-clioquinol control; also: nearly all actives have a fitted effect of over 55% in size
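Yeast growth medium received pinned compounds, then yeast cells expressing toxic A-beta were added; plates incubated at 30 C for 48 hr. Growth read as absorbance at 600 nm, normalized to DMSO and equimolar FeCl3 plus clioquinol controls.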
ClpP mod – qHTS Assay for Activators of ClpP | AID 651965, 2013 | Potency, µM (doses to about 57.5 µM), without a hit: at the top dose activity change, negative = active | ATP-dependent Clp protease proteolytic subunit (Bacillus subtilis (strain 168)), P80244 | purified B. subtilis ClpP, FRET peptide cleavage, 20 min | 340,000 compounds, 1.9% hits; active = well fitted falling curve with a large enough effect; inconclusive = small, poorly fitted or top-dose-only effect; inactive = no such curve, though single readings can be large or run the other way; also: the source files actives as falling curves though it sought activators and does not explain the sign; nearly all actives have a fitted effect of over 65% in size
Target sequence (P80244 whole entry, looked up): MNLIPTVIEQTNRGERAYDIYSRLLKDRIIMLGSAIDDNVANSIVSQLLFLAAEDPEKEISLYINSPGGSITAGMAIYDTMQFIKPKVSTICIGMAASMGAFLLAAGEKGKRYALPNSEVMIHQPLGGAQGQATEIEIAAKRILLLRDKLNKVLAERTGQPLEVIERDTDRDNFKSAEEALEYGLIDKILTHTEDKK
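Buffer: 100 mM Tris/HCl pH8, 100 mM KCl, 0.05% low protease BSA, 2.5% glycerol, 0.01% Tween-20. ClpP 10 microg/mL final; 20 min RT; delta FRET normalized to ADEP and DMSO controls.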
aSyn yeast inh – inhibitors of alpha-synuclein toxicity in yeast; Yeast expressing alpha-synuclein, growth rescue, BacTiter-Glo, 24 h; Potency, µM (doses to about 46.1 µM), without a hit: at the highest dose growth rescue (activation), hits mostly activators; 370,000 compounds, 0.14% hits; AID 652106; also: % of control where 0% means no effect; nearly all actives have a fitted effect of over 65% in size
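Readout is rescue of growth in alpha-synuclein-expressing yeast, so inhibitors of toxicity appear as activators. Growth after 24 hr at 30 deg C in galactose medium is quantified by luminescence.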
Mm-Cpn inhibitor – inhibitors of Methanococcus maripaludis chaperonin TRiC (MmCpn); Potency, µM (doses to about 76.9 µM), inactives show at the highest dose activity, negative = inhibition, most hits filed as inhibitors; 330,000 compounds, 0.031% hits; purified Mm-Cpn ATPase, ADP Transcreener TR-FRET; also: % is scaled to controls: 0 for no effect and ±100 for the full control effect; nearly all actives have a fitted effect of over 80% in size
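Eu-cryptate anti-ADP/ADP-d2 competition gives a ratio inversely related to ADP. Enzyme at 25 nM was pre-exposed to compound for 10 min, then given 10 uM ATP for 30 min, 37°C throughout.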
FUS suppressor – suppressors of FUS proteinopathy in yeast. S. cerevisiae FUS-expressing, growth rescue, OD600, 24 h. Potency, µM (series often up to 76.6 µM), usual class: activators. 390,000 compounds, 0.24% hits. AID 1347120;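 also: plate controls were DMSO vehicle for no effect and reference control for full effect; nearly all actives have a fitted effect of over 55% in size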
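Galactose (2%) drives FUS expression in yeast precultured in raffinose; seeding density OD 0.005. Test compounds incubated 24hr at 30C and 99% humidity before absorbance at 600 nm was measured.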
TDP43 rescue – TDP-43 toxicity inhibition in yeast. 410,000 compounds, 1.8% hits. TDP-43 expressing yeast growth rescue, BacTiter-Glo, 24 h. Potency, µM (top dose mostly 46.1 µM), inactives show top-dose growth rescue (activation), usual class: activators; also: % of control where 0% means no effect; nearly all actives have a fitted effect of over 50% in size
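Cell-based yeast growth screen: TDP-43 expression induced in galactose, inoculum OD600=0.02 after raffinose pregrowth to mid-log. Read-out BacTiter-Glo luminescence at 24 hr, 30 deg C; inhibition of toxicity seen as signal increase.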
* marks the source's active call; other numbers are inactive results; i = inactive; ? = inconclusive; / = no result given. Unless noted, calls follow the shape of the dose curve; as a rule, active = well fitted curve in the direction sought with a large enough effect; inconclusive = small, poorly fitted or top-dose-only effect, or another doubt; inactive = no such curve, though single readings can be large; an effect the other way counts as inactive or inconclusive. Potency is read from the fitted curve at half-maximal effect.

SMILES | Abeta yeast res | ClpP mod | aSyn yeast inh | Mm-Cpn inhibitor | FUS suppressor | TDP43 rescue
CCOC(=O)c1ccc(-c2ccc(/C=N/NC(=O)CN(c3ccccc3Br)S(C)(=O)=O)o2)cc1 | i | 17.8µM* | ? | -1.7% | / | 20.3%
COc1cccc(-c2csc(N3CCC(C(N)=O)CC3)n2)c1 | / | / | / | -2.6% | / | /
O=C(c1cnn(-c2ccc(F)cc2)c1-n1cccc1)N1CCN(c2ccccc2)CC1 | i | -0.8% | 6.9% | / | i | 14.1µM*
O=C(NC1CCCCCC1)C1CCN(C(=O)N2CCOc3ccc(Cl)cc32)CC1 | i | -0.5% | / | / | i | 7.9%
COc1ccc2oc(C(=O)OCC(=O)Nc3cc(S(=O)(=O)N4CCOCC4)ccc3OC)c(C)c2c1 | i | 10µM* | -2.1% | 0.0% | i | 7.4%
COc1ccc(S(=O)(=O)n2nc(C)c(S(=O)(=O)N3CCCCC3)c2C)cc1 | i | 1.6% | / | / | i | 5.4%
CC1CCCC(NC(=O)COC(=O)CCC(=O)c2cccs2)C1C (stereo not drawn) | i | 0.4% | 8.4% | 2.1% | i | ?
Nc1nc(N)c2c(Oc3ccc(F)cc3)cccc2n1 | / | 4.2% | 8.0% | / | / | /
Cc1c(NC(=O)COC(=O)c2cc3c4ccccc4n(C)c3s2)c(=O)n(-c2ccccc2)n1C | i | 25.1µM* | 1.4% | 0.2% | i | -15.4%
Cc1ccc(C)n1-n1cnc2sc3c(c2c1=O)CCC3 | i | 0.5% | 8.2% | 1.8% | i | 21.5%
O=C(CCN=C1NS(=O)(=O)c2ccccc21)OCc1nnc(-c2ccc([N+](=O)[O-])cc2)o1 | i | 28.2µM* | -4.3% | -1.2% | / | 12.1%
C=C1CC(COc2cc(=O)oc3ccccc23)(c2ccccc2)OC1=O (stereo not drawn) | i | -18.4% | 17.7% | / | / | 7.3%
O=C(OCc1cc(Cl)cc2c1OCOC2)c1cccnc1Cl | i | -3.3% | 15.8µM* | -0.7% | i | ?
CCN1C(=O)[C@H]2[C@@H](c3ccc(-c4cccc(Cl)c4)c(OC)c3)N[C@@](Cc3ccccc3)(C(=O)OC)[C@H]2C1=O | i | -1.9% | 6.4% | -0.3% | ? | -6.5%
O=C1C[C@H]2C=CCc3cccc(c32)CN1Cc1ccc(Br)cc1 | / | -1.7% | / | / | / | /
Cc1nnc(SCC(=O)NCc2ccc(N(C)C)cc2)c2nn(-c3ccccc3)c(C)c12 | i | 0.5% | / | / | i | 3.2%
Cc1ccc(-c2csc3ncnc(Oc4ccc5c(C)cc(=O)oc5c4)c23)cc1 | i | 28.2µM* | 1.9% | -15.8% | / | 6.7%
O=C(C1=NN(c2ccccc2)C2C(=O)N(c3cccc(Cl)c3)C(=O)C12)c1ccccc1 (stereo not drawn) | i | 17.8µM* | 19.1% | -6.0% | i | 3.7%
CCOc1ccc(CNc2ccc3c(c2)ncn3C)cc1 | i | 31.6µM* | -6.4% | -1.0% | i | 2.1%
Cc1oc(-c2ccc(Cl)cc2)nc1CN1CCCC(C(=O)NCCc2ccc(Cl)cc2)C1 (stereo not drawn) | i | 0.1% | / | / | i | 4.0%
COc1cccc(CNC(=O)C(=O)NCC(c2ccc3c(c2)OCO3)N2CCOCC2)c1 (stereo not drawn) | i | -3.0% | / | / | i | -21.6%
CCCCn1c(=O)c2oc3ccccc3c2n(Cc2cccc(F)c2)c1=O | i | ? | / | / | i | 16.1%
CCCC(=O)N1CC(=O)Nc2ccc(C)cc2C1c1ccccc1 (stereo not drawn) | i | 17.8µM* | 2.6% | 3.0% | i | 10.6%
CCS(=O)(=O)c1ccccc1C(=O)Nc1ccc(-c2nc3ccccc3s2)cc1 | i | 4.7% | / | / | i | ?
C[C@@]12C(=O)Nc3ccc(F)cc3C(=O)N1[C@H]1c3ccccc3OC[C@@H]1[C@@H]2c1ccccc1 | i | -11.5% | 7.4% | -1.6% | ? | 14.1µM*
SMILES | Abeta yeast res | ClpP mod | aSyn yeast inh | Mm-Cpn inhibitor | FUS suppressor | TDP43 rescue
Cn1c(SCC(=O)Nc2nc3ccccc3s2)ncc(C(=O)Nc2ccc(Cl)cc2)c1=O | i | 22.4µM* | / | / | i | 0.0%
O=C(Nc1nccs1)c1ccc(COc2ccccc2)o1 | i | -1.8% | -5.5% | -0.2% | i | 11.4%
CCc1ccc2oc(=O)cc(CN(C)Cc3ccccc3)c2c1 | i | 15.8µM* | -6.9% | 0.4% | i | 2.3%
CC1CCCN(c2ncnc3c2cnn3-c2ccccc2)C1 (stereo not drawn) | i | -0.5% | 9.8% | ? | i | ?
COC(=O)c1cccc(NC(=O)c2cccc([N+](=O)[O-])c2)c1 | i | -2.4% | -0.4% | 1.5% | i | 12.6µM*
COc1ccc(CNC(=O)CC(c2ccc(OC)c(OC)c2)N2Cc3ccccc3C2=O)cc1 (stereo not drawn) | i | -1.0% | 0.8% | / | i | -0.8%
Cc1cc(SCC(=O)c2ccc3c(c2)OCO3)nc2ccccc12 | i | -0.2% | 18.5% | ? | i | 2.5%
Cc1cc(-c2ccc(C)c(S(=O)(=O)N(Cc3cccs3)C(C)C)c2)on1 | i | -1.9% | / | / | i | 5.2%
O=c1onc(-c2ccccc2)n1Cc1ccc([N+](=O)[O-])cc1 | i | 0.7% | 0.0% | / | i | 8.91µM*
Cc1ccccc1NC1=C(Cl)C(=O)OC1OC(=O)c1ccccc1C (stereo not drawn) | i | / | 5.6% | 2.6% | i | 20µM*
CC(C)(C)C(=O)NC1CCCCN(Cc2ccc(Cl)cc2)C1=O (stereo not drawn) | / | / | / | / | i | /
CCOc1ccccc1NC(=O)CSc1nnc(-c2ccco2)o1 | i | -16.9% | 0.3% | -0.2% | i | 12.6µM*
Clc1ccccc1Nc1ncnc2c1nc1n2CCCCC1 | i | -6.7% | / | / | i | 17.8µM*
C=CCn1c(=NC(=O)c2ccc(S(=O)(=O)N3CCc4ccccc4C3)cc2)sc2cc(S(N)(=O)=O)ccc21 | i | -2.1% | 0.9% | -27.1% | ? | 9.5%
Cc1cccc(CC(=O)N2CC(=O)Nc3ccc(C)cc3C2c2ccc(F)cc2)c1 (stereo not drawn) | i | -2.1% | / | / | i | 21.5%
Cc1ccccc1NC(=O)c1cc(=O)c2ccccc2o1 | i | 0.6% | -9.6% | -0.2% | i | 12.6µM*
Cc1ccc2cc3cc(C(=O)N4CCN(C(=O)c5ccco5)CC4)sc3nc2c1 | i | -30.0% | -1.4% | -3.6% | i | 12.6µM*
Cn1c(C(=O)NCc2cccs2)cc2oc3ccccc3c21 | i | 31.6µM* | 9.3% | 1.0% | i | 7.1%
COc1cccc(CNC(=O)CSCc2cnn(-c3ccccc3)c2-n2cccc2)c1OC | i | -3.8% | 20.8% | -0.1% | i | ?

Source: PubChem BioAssay (National Center for Advancing Translational Sciences (NCATS))
